Bioassay records (PubChem)
Shown is part of a subset that was picked to be rich in hits.
Pf Dd2 inh: qHTS Primary assay for Inhibitors of Plasmodium falciparum Dd2 growth in vitro; hit rate 4.3% among 120,000; Potency, µM (titrated, usually from 28.9 µM), for inactives: at the highest dose activity, negative = inhibition, hits mostly inhibitors; AID 1347417, 2020; P. falciparum Dd2 growth, SYBR Green, 72 h; active = well fitted inhibition curve with a large enough effect;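 note: plate controls were DMSO vehicle for no effect and reference drug for full effect; nearly all actives have a fitted effect of over 65% in size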
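Infected erythrocytes (Dd2, 0.3% parasitemia, 2.5% hematocrit final) are added to compound in RPMI-1640/Albumax II medium, grown 72 h at 37C in low oxygen, then lysed with saponin/Triton-X containing SYBR Green and read by fluorescence.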
Numbers without * were called inactive; i = inactive; [ ] = another dose, or the depositor's remark. Potency is the fitted concentration of half-maximal effect.

SMILES | Pf Dd2 inh
COc1ccc(-n2nc(C3CCN(Cc4ccc(F)cc4)CC3)[nH]c2=O)cc1 | i
CCOc1cccc2cc(-c3nnc(Nc4ccc(F)c(Cl)c4)s3)c(=O)oc12 | 21%
CCCn1cc(C2CCN(S(=O)(=O)c3c(C)c(C)cc(C)c3C)CC2)c2ccccc21 | 10µM*
Cc1ncc2c(n1)C[C@@H]1CC[C@H]2N1C(=O)c1sccc1C | i
O=C(Nc1ccccc1F)N1CCC(N2C(=O)C3(CCCCC3)C2c2ccncc2)CC1 (configuration not stated) | 4.5µM*
COc1cc(C(=O)Nc2ccc3nc(SCc4ccccc4)sc3c2)cc(OC)c1OC | i
Cc1cccc(OCC2(CNC(=O)c3cccnc3)C[C@@H](O)[C@@H](O)C2)n1 (some centres not stated) | 13%[44.1 µM]
COCCN1C(=O)CO[C@H]2CN(S(C)(=O)=O)C[C@H]21 | 18%[44.1 µM]
COc1ccccc1CC(=O)NCCn1cccc1-c1nc(-c2ccccc2)no1 | 8.9µM*
CNc1ccc(C)cc1C(=O)N1CCC2(CCCN(C)CC2)CC1 | 10µM*
Cc1ccc(NC(=O)N2C[C@@H](F)C[C@H]2C(=O)N2CCc3ccccc3C2)c(C)c1 | -22%
Cc1noc2c(-c3cccnc3NCCCn3ccnc3)cc(-c3ccccc3)nc12 | 10µM*
CCOC(=O)C1=C(CNCc2ccccc2)NC(=O)NC1c1ccc(C)cc1 (configuration not stated) | 10µM*
CC(=O)Nc1ccc(OCC(=O)NC(C)c2ccccc2)nc1 (configuration not stated) | 60%
CCc1ccc(CNC(=O)c2cc3n(n2)CC(c2ccc(Cl)cc2)OC3)cc1 (configuration not stated) | -2%
COc1ccccc1CNC(=O)C1CCN(c2nnc(C)c3c(C)n(-c4ccccc4)nc23)CC1 | -4%
COCCN1C(=O)CO[C@H]2CN(C(=O)c3ccc(F)cc3)C[C@H]21 | 19%[44.1 µM]
COc1ccc(CC(=O)N2CNC(=O)C23CCN(C(=O)[C@@H](N)c2ccccc2)CC3)cc1 | 1%
COCCCNc1nc(-c2cccnc2)nc2c1CNC2 | -15%
Cc1cc(C(=O)N[C@@H]2CN(Cc3ccccc3)C[C@H]2CO)nn1C | -19%
O=C1CC(C(=O)N2CCN(c3ccc(F)cc3)CC2)CN1Cc1ccncc1 (configuration not stated) | -8%
Cc1ccc(SC2CCN(Cc3cc4n(n3)CCNC4)CC2)cc1 | 10µM*
COc1ccc(-c2nc(-c3c(C)noc3C)cc3cc(CO)oc23)cn1 | 19%[44.1 µM]
CC(=O)Nc1ccc(C(=O)N2CCC3(CC2)N=C(c2cccc(Br)c2)NO3)cc1 | 11µM*
CCc1ccccc1NC(=O)C1c2ccccc2C(=O)N(CCOC)C12CCCC2 (configuration not stated) | i
SMILES | Pf Dd2 inh
O=C(c1ccccc1F)N1CCC(O)(c2csc(CN3CCc4ccccc4C3)n2)CC1 | 3.2µM*
O=C(Cn1cccc1-c1nc(-c2ccccc2)no1)NCCc1ccc(Cl)cc1 | 39%
O=c1[nH]nc2n1CCC(NS(=O)(=O)c1ccc3c(c1)CCCC3)CC2 (configuration not stated) | -20%
CCOc1ccc(C(=O)NCCSc2c(C)[nH]c3ccccc23)cc1OCC | -28%
O=[S+]1([O-])NCC2(CCN(CC3CCOCC3)CC2)Oc2ncccc21 | 3%
COc1ccc(F)c(CN2C[C@@H](C(=O)O)C[C@@H](C(=O)NCc3ccccn3)C2)c1 | 1%
O=C(c1cc(CC2(NCc3ccccc3F)COC2)no1)N1CCCCC1 | i
CCOc1ccccc1NC(=O)N1c2ccccc2Sc2ccccc21 | 13µM*
Cc1cccc(-c2cc(-c3ccccc3)nc(SCC(=O)Nc3ccccc3)c2C#N)c1 | 13%
Cc1ccc(NC(=O)c2cc(S(=O)(=O)NC3CCCCCC3)ccc2F)cc1F | 4.5µM*
CC(C)c1nc2c(c(-c3ccc(O)cc3)n1)CN(Cc1cccn1C)CC2 | -19%
CCCn1cc2c3c(cccc31)CN(C(=O)c1ccccc1F)CC2 | i
O=C(NC1CC1)C1CCN(c2cnn(Cc3ccccc3)c(=O)c2)C1 (configuration not stated) | i
COc1ccccc1C(=O)N(Cc1ccco1)Cc1ccccc1F | -7%
COc1ccc(CNC(=O)C2Cn3cccc3C(=O)N2Cc2ccccc2)cc1OC (configuration not stated) | i
CC1(c2ccccc2)CCCN(C(=O)CCn2ccc(=O)[nH]c2=O)C1 (configuration not stated) | -8%
O=C(NCCOc1ccccc1)c1nc2c(o1)CCN(Cc1cccc(F)c1)CC2 | i
CC1(C)CC1(C(=O)N1CCc2c(nc(N)[nH]c2=O)C1)c1cccs1 (configuration not stated) | -23%
O=C1NC2(CCCN(C(=O)c3ccccc3F)C2)Oc2ccccc21 (configuration not stated) | -12%[44.1 µM]
Cc1cc(Cl)ccc1NC(=O)N(C)CC1CCOC1 (configuration not stated) | 55%[5.79 µM]
COc1ccc(CN2CCc3nc(C)nc(-c4ccc(O)cc4)c3C2)cc1 | i
COCC(=O)NC[C@H]1Cn2c(-c3ccc(Cl)cc3)cnc2CO1 | i
CN(C)c1ccc(-c2noc([C@@H]3CCCN3C3CCOCC3)n2)cn1 | i
COc1ccccc1-c1noc(CCC(=O)NCc2snnc2C)n1 | -2%
CC(C)c1noc(-c2cccn3c(CNC(=O)c4ccco4)nnc23)n1 | i
SMILES | Pf Dd2 inh
COc1cccc(CC(=O)N2CCCC(CN3CCCC3)CC2)c1 (configuration not stated) | 1µM*
O=C(CCCCCn1c(=O)[nH]c2ccccc2c1=O)NCCc1ccccc1 | -5%
Cc1ccccc1S(=O)(=O)N1CC[C@@H]2CN(c3cnccn3)[C@@H]2C1 | -2%
O=C(NCCSc1c(-c2ccccc2)[nH]c2ccccc12)c1ccc(S(=O)(=O)N2CCOCC2)cc1 | 10µM*
O=C(O)c1ccc(CN2CCC[C@H]2c2nc(-c3ccc(F)cn3)no2)cc1 | 8%[44.1 µM]
Cn1nccc1OCc1cn2c(=O)n(C)cc(-c3ccc(O)c(F)c3)c2n1 | -21%[44.1 µM]
O=C(c1ccoc1)N1CCN(C(=O)N2CC3CC(C2)[C@H]2CCCC(=O)N2C3)CC1 (some centres not stated) | 16%
CCCCn1cc(S(=O)(=O)c2ccc(OC)cc2)c(=O)c2cc(F)c(N3CCOCC3)cc21 | 11µM*
CCOC(=O)c1ccc(NC(=O)CC2C(=O)N(c3ccc(C)cc3)C(=O)N2C2CCCCC2)cc1 (configuration not stated) | 15%
COc1cccc(CN2Cc3nc(Oc4ccccc4)ccc3OCC2=O)c1 | i
COc1ccc(-c2cc(N3CCN(C(=O)c4ccc(C)nc4)CC3)n[nH]2)cc1 | i
